This is an account of results in PubChem BioAssay AID853 (Columbia University Molecular Screening Center, 2007).

SMILES strings stand for the structures. In all, about 47,000 compounds went through this assay and about 200 (0.43%) were called active. Not shown: some 1% with an inconclusive outcome. This is one part of a sample in which actives are shown more often than they occur.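 Rule for the calls: active = inhibition of aggregate fluorescence above about 70%, also judged a hit by eye on the cell image (limit read from the data, passing the limit was not always enough); inconclusive = no rule stated for this call; inactive = not judged a hit on image review.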

In general, inhibition refers to the relative decrease from the control value, in per cent.

The experiment can be described thus: removal of polyQ htt aggregates in HeLa – imaging, HeLa Exon1htt(103Q)mCFP, confocal imaging, primary screen (AID 853).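 Note: cells exposed to compound for three days before fixation.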 The conditions noted are these: aggregate imaging, at 1.5 µM; fraction fluorescence in grains: measured here: aggregate grain fluorescence fraction, stronger effect = lower value; inhibition: stronger effect = higher value, zero = plate's median compound well.
As for `COCCOC(=O)C1=C(C)NC(=O)NC1c1ccc(Cl)cc1` (stereo not drawn), the fraction fluorescence in grains came out at 28.5 and the inhibition was 33.5% (inactive).

For the compound `COc1ccc(-n2c(C)csc2=S)cc1`, the fraction fluorescence in grains amounted to 15.4 and the inhibition is 22.6% (inactive).

Turning to `CCOC(=O)c1cnc(SCC(=O)Nc2ccccc2C(=O)OC)nc1N`, the fraction fluorescence in grains worked out at 20.5 and the inhibition was -16.8% (inactive).

As for `CCOc1ccc(C(=O)Nc2cc(OC)ccc2OC)cc1`, the fraction fluorescence in grains worked out at 47.6 and the inhibition is -28.5% (inactive).

With `C#CCSc1nnc(-c2sc3ccccc3c2Cl)o1`, the fraction fluorescence in grains stood at 52.1 and the inhibition is -34.1% (inactive).

For the compound `CCCc1nc2ccccc2c(C(=O)OCc2nnc(-c3cc(OC)c(OC)c(OC)c3)o2)c1CC`, the fraction fluorescence in grains came out at 19.4 and the inhibition is -8% (inactive).

`CCOc1ccc(NC(=O)CCC(=O)n2nc(C)cc2C)cc1`: the fraction fluorescence in grains was 4 and the inhibition was 79.1% (active).

With `COc1ccc(CNC(=O)C2CCC(CNc3c(N4CCOCC4)c(=O)c3=O)CC2)cc1` (stereo not drawn), the fraction fluorescence in grains came to 33 and the inhibition was 10.7% (inactive).

`COc1ccc(NC(=O)CCN2CCCC2)c(OC)c1`: the fraction fluorescence in grains stood at 11.3 and the inhibition was 35.7% (inactive).

For `COc1ccc(C2CC(=O)C=C(NCC3CCCO3)C2)cc1` (stereo not drawn), the fraction fluorescence in grains was 23.6 and the inhibition is 30.2% (inactive).

Turning to `O=C(CSc1nnc(-c2cccnc2)n1CCc1ccccc1)NCc1ccccc1`, the fraction fluorescence in grains was determined as 34.5 and the inhibition is -83.7% (inactive).

For the compound `CCOC(=O)Cn1c2c(c(-c3ccccc3OC)cc1=O)CCCC2`, the fraction fluorescence in grains worked out at 9.78 and the inhibition was 75.9% (active).

Consider `O=S(=O)(NCc1ccccn1)c1ccc(F)cc1`, for which the fraction fluorescence in grains came to 25.8 and the inhibition was 28.4% (inactive).

In the case of `CCC(=O)c1ccc(OCC(O)CN2CCN(c3cccc(C(F)(F)F)c3)CC2)cc1` (stereo not drawn), the fraction fluorescence in grains was found to be 27.8 and the inhibition is -52.7% (inactive).

Turning to `CCN(CC)CCNc1ccc(Cl)cc1[N+](=O)[O-]`, the fraction fluorescence in grains was determined as 50.4 and the inhibition was -31% (inactive).

For the compound `CCSc1nnc(NC(=O)Cc2ccccc2OC)s1`, the fraction fluorescence in grains turned out to be 52.6 and the inhibition is -25.1% (inactive).

Turning to `C=CCC(NCc1ccco1)c1ccc(OC)cc1` (stereo not drawn), the fraction fluorescence in grains was 62.5 and the inhibition is -55.5% (inactive).

Take `CCOc1ccc2c(c1)C(c1ccc(C)cc1)=NNC(c1ccc(C)cc1)=N2`: the fraction fluorescence in grains was 11 and the inhibition is 38.1% (inactive).

`CC1=CC(C)(C)N(C(=O)CSc2nccn2C)c2cc(C)ccc21`: the fraction fluorescence in grains is 13.3 and the inhibition is 26.1% (inactive).

Regarding `CCN(CC)CCN1C(=O)C(=O)/C(=C(/O)c2cnn(-c3ccccc3)c2C)C1c1cccs1` (stereo not drawn), the fraction fluorescence in grains was 54.5 and the inhibition was -25.7% (inactive).

In the case of `CCn1c(O)c2ccc(C(=O)N=NC(=O)c3cccnc3)cc2c1O`, the fraction fluorescence in grains stood at 37.7 and the inhibition was -25.3% (inactive).

For the compound `COC(=O)[C@@H](NC(=O)Nc1cc(Cl)ccc1C)C(C)C`, the fraction fluorescence in grains worked out at 45.5 and the inhibition was -4.8% (inactive).

For the compound `Cn1c(CO)cnc1SCc1ccccc1`, the fraction fluorescence in grains worked out at 10.9 and the inhibition is 71.7% (active).

Regarding `COC(=O)C1C(=O)NCC1c1ccc(OC)cc1` (stereo not drawn), the fraction fluorescence in grains came out at 12 and the inhibition is 35.5% (inactive).

As to `O=c1c2ccccc2nc2n1C(CSCc1ccccc1)CS2` (stereo not drawn), the fraction fluorescence in grains was determined as 35.3 and the inhibition was 8.1% (inactive).

In the case of `Cc1cc(Cl)c(S(=O)(=O)N(C)C)cc1OCC(N)=O`, the fraction fluorescence in grains was 20.5 and the inhibition is -7.1% (inactive).

Take `CC(=O)Nc1ccccc1C(=O)C(=O)Nc1ccc(F)cc1`: the fraction fluorescence in grains was determined as 57.6 and the inhibition is -48.2% (inactive).

As for `Cc1noc(COc2ccccc2OCc2onc(C)c2Cl)c1Cl`, the fraction fluorescence in grains came out at 24.8 and the inhibition was -49.4% (inactive).

Consider `O=C(NCCSCc1ccccc1)c1ccc(Cl)c(S(=O)(=O)N2CCOCC2)c1`, for which the fraction fluorescence in grains turned out to be 25.6 and the inhibition is -28.1% (inactive).

For the compound `CCCCOc1ccc(NC(=O)CSCC(=O)OCC)cc1`, the fraction fluorescence in grains is 53.3 and the inhibition is -31.6% (inactive).

Regarding `O=C(c1ccccc1)c1cc(-c2ccccn2)c(N2CCOCC2)s1`, the fraction fluorescence in grains worked out at 30.5 and the inhibition was 22% (inactive).

`Cc1cccc(C)c1-n1c(C)cc(/C=C2\C(=O)NN(c3ccccc3)C2=O)c1C`: the fraction fluorescence in grains came out at 26.9 and the inhibition is 30.9% (inactive).

For `COc1ccc(C(=O)Nc2nc(-c3ccc(OC)cc3)c(-c3ccc([N+](=O)[O-])cc3)s2)cc1`, the fraction fluorescence in grains was determined as 21.2 and the inhibition was 47.9% (inactive).

As to `COc1ccccc1NS(=O)(=O)N(C)C`, the fraction fluorescence in grains is 33.9 and the inhibition was -71.4% (inactive).

`CN1C(=O)CC(N2CCN(c3ccccn3)CC2)C1=O` (stereo not drawn): the fraction fluorescence in grains was determined as 29.4 and the inhibition is -42.3% (inactive).

For `CCCC(=O)N1CCc2[nH]c3ccccc3c2C1`, the fraction fluorescence in grains amounted to 26.6 and the inhibition is 21.6% (inactive).

In the case of `CC(=O)Nc1ccc(OCC(O)CN2CCN(c3ccccc3Cl)CC2)cc1` (stereo not drawn), the fraction fluorescence in grains came out at 27.5 and the inhibition was -41.1% (inactive).

Take `CCOC(=O)c1cnc(SC)nc1Sc1ccc(Cl)cc1Cl`: the fraction fluorescence in grains was 27.6 and the inhibition is -31% (inactive).

As to `C/C(=C\C(=O)c1ccc(Br)cc1)N1CCCCC1`, the fraction fluorescence in grains was determined as 28.4 and the inhibition was 28.3% (inactive).

Take `Cc1ccc2cc(CCNC(=O)c3ccc4c(c3)OCO4)c(=O)[nH]c2c1`: the fraction fluorescence in grains was 49.1 and the inhibition is -20% (inactive).

Regarding `Cc1nc(NC2=NC(C(=O)Nc3ccc(Cl)cc3)CC(=O)N2)nc2ccccc12` (stereo not drawn), the fraction fluorescence in grains amounted to 22.8 and the inhibition is 22.1% (inactive).

In the case of `CCOC(=O)c1c(NC(=O)CSc2nnc(CNc3ccc(C)cc3C)o2)sc(C)c1C`, the fraction fluorescence in grains stood at 20 and the inhibition was 0.1% (inactive).

For `Cc1nc2nc(C)c(CCC(=O)N3CCN(c4ccccc4)CC3)c(C)n2n1`, the fraction fluorescence in grains came to 38.5 and the inhibition was -21.5% (inactive).

In the case of `O=C(NC1(C(F)(F)F)NC(=O)N(Cc2cccnc2)C1=O)c1ccccc1Cl` (stereo not drawn), the fraction fluorescence in grains amounted to 32.6 and the inhibition is 13.2% (inactive).
